Most compounds without a hit are left out; they make up all but 22% or so of the library.
Cycloheximide cs: affects cycloheximide protein synthesis inhibition readout, counter-screen; cell reporter, cycloheximide protein synthesis inhibition counterscreen; max response, %; 300,000 compounds, 12% hits; AID 2314; in the data active = max response mostly above about 13%, no sharp cut-off; inactive = mostly below about 14%; also: read at 38.3 µM for the half of the compounds with a filed dose; 0% is about no effect
Shiga toxin inh: inhibitors of Shiga toxin in Vero cells. 290,000 compounds, 9.2% hits. inhibition, % at 38.7 µM. Vero cells, Shiga toxin protein synthesis inhibition reporter. AID 2315; in the data active = inhibition mostly above about 28%, no sharp cut-off; inactive = mostly below about 43%; also: 0% is about no effect
Pf growth 48h: P. falciparum growth inhibition at 48 hours (one generation) | P. falciparum luciferase growth in erythrocytes, 48 h | Potency, µM (series often up to 28.7 µM), without a hit: at the top dose activity change, negative = inhibition, hits mostly inhibitors | 310,000 compounds, 5.9% hits | AID 504832; also: potency is read from the fitted curve at half-maximal effect; % is scaled to controls: 0 for no effect and ±100 for the full control effect
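Firefly luciferase activity from engineered P. falciparum reports growth; inhibitors lower the luminescent signal. Cultures contained 2% hematocrit erythrocytes at 0.1% final parasitemia.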
Pf growth 96h: inhibits malaria parasite growth, 96 h. P. falciparum luciferase reporter growth, 96 h. Potency, µM (series often up to 28.7 µM), without a hit: at the top dose activity change, negative = inhibition, usual class: inhibitors. 320,000 compounds, 6.9% hits. AID 504834; also: potency is read from the fitted curve at half-maximal effect; % is scaled to controls: 0 for no effect and ±100 for the full control effect
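Cell-based qHTS: luciferase-tagged P. falciparum in erythrocytes (2% hematocrit, 0.05% parasitemia final) incubated with compounds for 96 hours, 37 C, 5% CO2; luciferase detection reagent then added and luminescence measured.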
LmPK inh: blocks Leishmania mexicana pyruvate kinase activity | purified LmPK, Kinase-Glo ATP luminescence, 1 h | Potency, µM (titrated, usually from 57.5 µM), for inactives: top-dose activity change, negative = inhibition, usual class: inhibitors | 290,000 compounds, 0.37% hits; also: potency is read from the fitted curve at half-maximal effect; % is scaled to controls: 0 for no effect and ±100 for the full control effect
Target sequence (Q27686 whole entry, looked up): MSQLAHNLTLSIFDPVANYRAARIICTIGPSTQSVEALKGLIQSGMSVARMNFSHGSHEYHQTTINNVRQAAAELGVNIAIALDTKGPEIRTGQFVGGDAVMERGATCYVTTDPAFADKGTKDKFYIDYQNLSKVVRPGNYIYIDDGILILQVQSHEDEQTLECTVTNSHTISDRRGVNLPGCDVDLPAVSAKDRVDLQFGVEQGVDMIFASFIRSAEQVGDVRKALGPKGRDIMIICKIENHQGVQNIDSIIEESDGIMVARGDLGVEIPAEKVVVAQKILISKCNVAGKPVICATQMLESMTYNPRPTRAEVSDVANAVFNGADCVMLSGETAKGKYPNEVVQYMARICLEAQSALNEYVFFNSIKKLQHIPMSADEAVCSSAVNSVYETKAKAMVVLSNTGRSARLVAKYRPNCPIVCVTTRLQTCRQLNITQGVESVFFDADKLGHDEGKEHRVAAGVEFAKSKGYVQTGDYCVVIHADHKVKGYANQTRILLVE
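ATP generated from ADP (0.1 mM) and PEP (0.5 mM) by 0.1 nM LmPK over 1 h at room temperature (pH 7.2 imidazole buffer) was detected by coupled luciferase luminescence. Values were normalized to uninhibited and no-enzyme wells.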
Starred values were filed as active, the others as inactive; i = inactive; ? = inconclusive; . = not tested or not shown; [ ] = dose if it differs, or a comment. Unless noted, calls follow the shape of the dose curve; as a rule, active = well fitted inhibition curve with a large enough effect; inconclusive = small, poorly fitted or top-dose-only effect, or another doubt; inactive = no such curve, though single readings can be large or run the other way.

SMILES	Cycloheximide cs	Shiga toxin inh	Pf growth 48h	Pf growth 96h	LmPK inh
CCCCCCS(=O)Cc1ccccc1 (centres undefined)	1	20	15%	.	1%
O=C(NCC1CC1)NC(=O)c1c(F)cccc1Cl	15*	28	48%	66%	4%
CCC(C)n1c(/C=C/c2ccccc2)nc2ccccc21 (centres undefined)	25*	13	?	?	1%
CCNCC(=O)N1c2ccccc2CCc2ccc(NC(=O)OCC)cc21	-6	-10	10µM*	-28%	8%
Clc1ccc(CNc2ccc(CNc3ncn[nH]3)cc2)c(Cl)c1	10	-18	-10%	-11%	-5%
O=C(CCCn1c(SCc2cc(=O)n3cc(Cl)ccc3n2)nc2ccccc2c1=O)NCC1CCCO1 (centres undefined)	-4	-1	6.6µM*	10µM*	0%
O=C1C(Cl)=C(NCCCN2CCOCC2)C(=O)N1CCc1ccccc1	24*	29	12%	?	5%
O=C(NNC(=O)C1C2CCCCC21)c1coc(=O)c(Br)c1 (centres undefined)	51*	57*	76%	9%	0%
COc1ccccc1N1CCN(C(=O)c2cc(-c3cccc(Cl)c3)on2)CC1	-5	-16	38%	5%	7%
COCC1CCCN(Cc2cn(-c3ccccc3)nc2-c2ccc3c(c2)OCO3)C1 (centres undefined)	1	12	9.3µM*	?	-4%
CCOC(=O)C1=C(COC(=O)c2cc(OC)c(OC)cc2[N+](=O)[O-])NC(=O)NC1C (centres undefined)	.	.	-11%	-2%	.
COc1ccc(/C=C/C=N/NC(=O)COc2ccc(OC)cc2)cc1	17	43*	-7%	-21%	2%
O=C(NCc1ccccc1Cl)C1CCN(S(=O)(=O)N2CCCC2)CC1	-1	-5	14%	-17%	6%
O=S(=O)(/N=C(/Nc1ccccc1)c1ccccc1O)c1ccccc1	5	24	?	11%	-2%
Cc1cc(NC(=O)Nc2cccs2)no1	16*	19	36%	-10%	2%
COc1ccc(NC(=S)Nc2cccc(Cl)c2)cc1OC	-2	-7	4%	?	1%
CCOc1ccc(CN(C)CC(=O)NCc2ccccc2Cl)cc1	12	36*	30%	?	-3%
O=C(CCNS(=O)(=O)c1ccc(Cl)cc1)NCc1cccs1	5	27	-20%	40%	2%
COc1oc(=O)c2cc(N)ccc2c1Cl	62*	71*	.	.	.
Nc1nc(NCc2ccc(Cl)cc2)nc(NCCO)c1[N+](=O)[O-]	-2	-22	?	?	4%
CCCNS(=O)(=O)c1ccc(OCC(=O)NCC2CCCO2)cc1 (centres undefined)	-7	-9	-4%	7%	0%
O=C(Nc1nc2c(s1)CCCC2)c1cc(-c2ccc3c(c2)OCO3)nc2ccccc12	26*	39	24%	0%	7%
Cc1cc(/C=N/NC(=O)c2cccs2)c(C)n1-c1cnccn1	48*	59*	266%	73%	0%
COc1ccc(C(=O)NN2CCOCC2)cc1	2	-7	-1%	42%	1%
O=C(COC(=O)CC1CCCC1)Nc1ccccc1[N+](=O)[O-]	.	.	-9%	-8%	.
SMILES	Cycloheximide cs	Shiga toxin inh	Pf growth 48h	Pf growth 96h	LmPK inh
Cc1ccc(NC(=O)N2CCC(C(=O)c3ccc(F)cc3)CC2)cc1	11	13	-9%	-6%	-1%
Cc1ccc(/C=C/C(=O)N2CCc3ccccc3C2)cc1	11*	12	.	34%	1%
COc1ccc(OC(C)C(=O)Nc2cccc(F)c2)cc1 (centres undefined)	1	11	-5%	1µM*	0%
O=C(Nc1cccc(S(=O)(=O)N2CCCC2)c1)c1ccc2c(=O)n3c(nc2c1)CCCCC3	7	15	?	5.2µM*	-4%
CCCCOc1cccc(C2/C(=C(\O)c3ccc4c(c3)OCCO4)C(=O)C(=O)N2CCN2CCOCC2)c1 (centres undefined)	-1	2	-27%	?	6%
CC(=O)Cn1nnc2sc(-c3ccccc3)cc2c1=O	46*	93*	105%	18%	12%
CCOc1ccc(C(=O)Nc2ccccc2C(=O)O)cc1	13	28	28%	?	-4%
Nc1nonc1-n1nnc(C(=O)N/N=C/c2cccc(F)c2)c1-c1ccccc1	-3	-1	5.2µM*	?	1%
O=C(Nc1ccc2c(c1)OCCO2)c1ccc(Cl)c(S(=O)(=O)N2CCOCC2)c1	42*	66*	2.6µM*	4%[5.75 µM]	2%
CCCc1nc2nc(C)c(NS(=O)(=O)c3ccc(CC(C)C)cc3)c(=O)n2[nH]1	-1	-8	17%	-5%	0%
O=C(CCC(=O)c1ccc(F)cc1)NC1CCCN(Cc2ccccc2F)C1 (centres undefined)	-1	.	1%	13µM*	3%
CCCCCc1nnc(NC(=O)C2CCCO2)s1 (centres undefined)	44*	67*	90%	.	-1%
CCOc1cc(C(c2c(C)[nH][nH]c2=O)c2c(C)[nH][nH]c2=O)ccc1OS(=O)(=O)c1ccc(C)cc1	-4	5	15µM*	.	10%
Cc1ccc(S(=O)(=O)N2CCCC2C(=O)NCc2ccccc2F)cc1 (centres undefined)	-1	-11	?	-24%	-2%
Cn1c(=O)c2c(nc(NCc3ccc4c(c3)OCO4)n2Cc2ccccc2)n(C)c1=O	-3	-4	13µM*	-21%	6%
Clc1ccccc1Oc1cnc2ccccc2n1	16	22	2.6µM*	-21%	1%
Cc1cc(C)n(C(=O)Cn2nc(C)c(Br)c2C)n1	-1	-2	5%	0%	3%
C=CCn1c(SCC(=O)Nc2ccccc2C)nnc1-c1ccncc1	1	-3	6%	.	3%
O=C(O)CN1C(c2ccccc2)=Nc2ccc(Br)cc2C1c1ccccc1 (centres undefined)	-1	16	-27%	0%	-8%
O=C(Cc1ccc(-n2cccc2)cc1)N1CCN(c2ccccc2F)CC1	-1	1	19%	12µM*	3%
CCOc1ccccc1NC1=C(Cl)C(=O)N(Cc2ccccc2)C1=O	-3	-19	10%	.	2%
CCN(CC)CCN(C(=O)CCS(=O)(=O)c1ccccc1)c1nc2c(C)cc(C)cc2s1	-2	-8	2%	1%	-6%
CCn1cc([N+](=O)[O-])c(C(=O)Nc2ccn(C34CC5CC(CC(C5)C3)C4)n2)n1	-2	-1	1%	-1%	1%
CCN(CC)S(=O)(=O)c1cccc(NC(=O)CN2C(=O)c3ccc([N+](=O)[O-])cc3C2=O)c1	1	-17	11%	52%	0%
Cc1cc(OCC(=O)Nc2ccccc2N2CCCCC2)ccc1C(C)C	.	.	?	10µM*	.

Screening results as filed in PubChem.
